Assays:
Details in all cases: concentration: 1 μM, replicates: in singlicate; n = 1
LRRK2 = test system: LRRK2
LTK = test system: LTK
LYN = test system: LYN
LZK = test system: T1, LZK
T1 construct: gene MAP3K13

MAK = test system: MAK
MAP3K15 = test system: MAP3K15
MAP3K1 = test system: MAP3K1
MAP3K2 = test system: MAP3K2
MAP3K3 = test system: MAP3K3
MAP3K4 = test system: MAP3K4
MAP4K2 = test system: MAP4K2
MAP4K3 = test system: MAP4K3
MAP4K4 = test system: MAP4K4
MAP4K5 = test system: MAP4K5
MAPKAPK2 = test system: MAPKAPK2
MAPKAPK5 = test system: MAPKAPK5
MARK1 = test system: MARK1
MARK2 = test system: MARK2
MARK3 = test system: MARK3
MARK4 = test system: MARK4
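Also: KINOMEscan kinase panel screen.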

Row | SMILES | %Inh (LRRK2) | %Inh (LTK) | %Inh (LYN) | %Inh (LZK) | %Inh (MAK) | %Inh (MAP3K15) | %Inh (MAP3K1) | %Inh (MAP3K2) | %Inh (MAP3K3) | %Inh (MAP3K4) | %Inh (MAP4K2) | %Inh (MAP4K3) | %Inh (MAP4K4) | %Inh (MAP4K5) | %Inh (MAPKAPK2) | %Inh (MAPKAPK5) | %Inh (MARK1) | %Inh (MARK2) | %Inh (MARK3) | %Inh (MARK4)
1 | COc1ccc(Nc2nccc(N3CCC(NC(=O)C(C)c4ccc(Cl)cc4)CC3)n2)cc1 (stereo not drawn) [GSK1379812] | 0% | 27% | 0% | 36% | 64% | 0% | 12% | 0% | 0% | 15% | 0% | 0% | 3% | 0% | 6% | 0% | 15% | 19% | 0% | 22%
2 | COc1nccc(-c2c(-c3ccc(F)cc3)ncn2CCCN2CCOCC2)n1 [SB-282852] | 0% | 0% | 0% | 0% | 29% | 0% | 0% | 0% | 13% | 7% | 0% | 0% | 0% | 0% | 5% | 0% | 0% | 7% | 24% | 0%
3 | Nc1nccc(-c2c(-c3ccc(F)cc3)ncn2C2CCN(Cc3ccccc3)CC2)n1 [SB-219980] | 0% | 11% | 0% | 0% | 0% | 0% | 0% | 29% | 0% | 0% | 19% | 16% | 10% | 73% | 0% | 0% | 5% | 1% | 0% | 1%
4 | COC(=O)c1cccc(NC(=O)NC2CCN(c3ccnc(Nc4ccc(OC)cc4)n3)C2)c1 (stereo not drawn) [GSK1379746] | 0% | 15% | 0% | 34% | 15% | 0% | 0% | 0% | 0% | 12% | 0% | 0% | 0% | 0% | 14% | 0% | 0% | 0% | 4% | 0%
5 | Cc1c(Cn2c(C)c(C)n3c(=O)cc(N4CCOCC4)nc23)cccc1C(F)(F)F [GSK2328680] | 0% | 0% | 0% | 0% | 16% | 0% | 16% | 0% | 0% | 9% | 0% | 0% | 0% | 0% | 16% | 0% | 0% | 0% | 19% | 0%
6 | CCc1ccc(-c2ccc3c(c2)-c2n[nH]cc2S(=O)(=O)N3C)cc1 | 0% | 3% | 0% | 0% | 0% | 0% | 0% | 0% | 0% | 19% | 0% | 15% | 15% | 12% | 0% | 0% | 0% | 0% | 0% | 0%
7 | Cc1ccc(NC(=O)Nc2ccc(Cl)cc2)cc1-c1ccc(C(=O)Nc2ccncc2)cc1 [GSK1398472] | 0% | 2% | 30% | 3% | 18% | 0% | 3% | 16% | 0% | 6% | 0% | 0% | 5% | 6% | 19% | 0% | 0% | 0% | 0% | 1%
8 | COC(=O)c1cccc(NC(=O)NC2CCN(c3ccnc(Nc4ccc(F)cc4)n3)C2)c1 (stereo not drawn) [GSK1379725] | 5% | 17% | 0% | 6% | 16% | 0% | 8% | 11% | 0% | 24% | 0% | 0% | 1% | 0% | 15% | 0% | 0% | 0% | 42% | 0%
9 | COc1ccc(Nc2nccc(N3CCC(NC(=O)C(C)c4ccc(Cl)cc4)C3)n2)cc1 (stereo not drawn) [GSK1379735] | 51% | 61% | 0% | 0% | 9% | 11% | 5% | 0% | 0% | 16% | 0% | 11% | 4% | 0% | 32% | 0% | 0% | 0% | 12% | 0%
10 | Fc1ccc(-c2nc3n(c2-c2ccncc2)CCS3)cc1 [GI98581] | 14% | 22% | 0% | 3% | 63% | 0% | 13% | 6% | 0% | 10% | 0% | 0% | 26% | 11% | 1% | 0% | 0% | 0% | 0% | 12%
11 | COc1cccc(NC(=O)Nc2ccc(C)c(-c3ccc(C(=O)Nc4ccncc4)cc3)c2)c1 [GSK1398474] | 0% | 23% | 97.9% | 0% | 100% | 0% | 13% | 0% | 0% | 20% | 0% | 0% | 24% | 16% | 5% | 0% | 94.1% | 18% | 0% | 20%
12 | Cc1cnc(N)c(/C=C/c2cncc(C(=O)NCCc3ccc(Cl)cc3Cl)c2)c1.Cl [GSK190937] | 0% | 0% | 20% | 0% | 9% | 0% | 7% | 0% | 0% | 0% | 4% | 0% | 17% | 18% | – | – | 0% | 6% | 0% | 0%
13 | COc1ccc(CSc2nnc(-c3ccc4c(c3)CCO4)o2)cc1 | 0% | 0% | 0% | 3% | 0% | 0% | 0% | 0% | 0% | 8% | 0% | 0% | 0% | 0% | 0% | 0% | 0% | 21% | 0% | 0%
14 | CCn1c(-c2ccccc2)nc2cnccc21 [SB-733416] | 51% | 0% | 0% | 0% | 11% | 22% | 14% | 2% | 0% | 0% | 0% | 9% | 18% | 8% | 34% | 0% | 13% | 0% | 10% | 26%
15 | Cc1ccc(NC(=O)Nc2ccc(Cl)c(C(F)(F)F)c2)cc1-c1ccc(C(=O)Nc2ccncc2)cc1 [GSK1398470] | 0% | 4% | 42% | 0% | 15% | 0% | 3% | 0% | 0% | 14% | 0% | 8% | 29% | 12% | 7% | 0% | 0% | 13% | 8% | 0%
16 | COc1ccc(Nc2nccc(NCCNC(=O)Nc3cc(C)ccc3C)n2)cc1 [GSK1379899] | 23% | 0% | 0% | 0% | 20% | 0% | 1% | 0% | 0% | 3% | 0% | 3% | 16% | 26% | 15% | 0% | 0% | 0% | 0% | 9%

Row | SMILES | %Inh (LRRK2) | %Inh (LTK) | %Inh (LYN) | %Inh (LZK) | %Inh (MAK) | %Inh (MAP3K15) | %Inh (MAP3K1) | %Inh (MAP3K2) | %Inh (MAP3K3) | %Inh (MAP3K4) | %Inh (MAP4K2) | %Inh (MAP4K3) | %Inh (MAP4K4) | %Inh (MAP4K5) | %Inh (MAPKAPK2) | %Inh (MAPKAPK5) | %Inh (MARK1) | %Inh (MARK2) | %Inh (MARK3) | %Inh (MARK4)
17 | NS(=O)(=O)c1cccc(N/C=C2\C(=O)Nc3ccc(S(=O)(=O)Cc4c(Cl)cccc4Cl)cc32)c1 [GSK398099] | 0% | 0% | 0% | 0% | 28% | 0% | 15% | 0% | 0% | 0% | 0% | 19% | 28% | 0% | 20% | 0% | 0% | 0% | 0% | 0%
18 | CC(=O)c1cccc(NC(=O)NC2CCN(c3ccnc(Nc4ccc(F)cc4)n3)C2)c1 (stereo not drawn) [GSK1379710] | 14% | 0% | 0% | 28% | 47% | 7% | 3% | 0% | 0% | 30% | 11% | 8% | 13% | 16% | 16% | 0% | 0% | 0% | 16% | 0%
19 | O=C1NC(=O)C(c2ccc(Cl)cc2)=C1Nc1cccc(Cl)c1 [SB-317651] | 0% | 0% | 22% | 6% | 16% | 0% | 0% | 0% | 0% | 1% | 6% | 1% | 0% | 0% | 0% | 0% | 0% | 13% | 6% | 0%
20 | O=C(Nc1n[nH]c2nc(-c3cccs3)c(Br)cc12)C1CC1 [SB-735297] | 0% | 0% | 15% | 0% | 34% | 41% | 12% | 7% | 36% | 19% | 0% | 0% | 0% | 0% | 0% | 10% | 1% | 0% | 20% | 6%
21 | Cn1cncc1C(=O)NC1CCN(c2ccnc(Nc3ccc(F)cc3)n2)C1 (stereo not drawn) [GSK1379717] | 0% | 6% | 0% | 0% | 22% | 0% | 2% | 11% | 0% | 13% | 0% | 0% | 7% | 30% | 4% | 0% | 0% | 0% | 0% | 0%
22 | O=C(Nc1n[nH]c2nc(-c3cccs3)c(Br)cc12)C1CCCC1 [SB-743341] | 28% | 17% | 0% | 36% | 77% | 32% | 49% | 5% | 28% | 0% | 0% | 0% | 0% | 0% | 5% | 17% | 22% | 8% | 2% | 19%
23 | CSc1ccc(-c2nc3n(c2-c2ccncc2)CCC3)cc1 [SKF-105561] | 0% | 31% | 8% | 45% | 0% | 16% | 0% | 3% | 0% | 9% | 0% | 0% | 1% | 0% | 10% | 22% | 0% | 16% | 0% | 0%
24 | CNc1nc(-c2ccc3c(N)n[nH]c3c2)cc(N2C[C@@H](C(=O)Nc3ccccc3)CC[C@H]2C)n1 [GSK2298859] | 0% | 0% | 0% | 20% | 9% | 0% | 0% | 0% | 0% | 0% | 0% | 0% | 6% | 0% | 0% | 0% | 0% | 0% | 0% | 11%
25 | CS(=O)(=O)CCNCc1nc(-c2ccc3ncnc(Nc4ccc5c(cnn5Cc5ccccc5)c4)c3c2)cs1.Cl.Cl [GW569716] | 22% | 0% | 0% | 42% | 11% | 0% | 12% | 1% | 0% | 5% | 0% | 9% | 0% | 0% | 19% | 0% | 0% | 0% | 0% | 0%
26 | CNC(=O)c1ccc(C)c(-n2c(C)cc(OCc3ccc(F)cc3F)c(Br)c2=O)c1 | 0% | 0% | 1% | 0% | 0% | 0% | 0% | 0% | 0% | 6% | 0% | 0% | 0% | 0% | 0% | 0% | 0% | 1% | 0% | 0%
27 | Cn1cnc2c(N)ncnc21 [SKF-97623] | 0% | 0% | 0% | 2% | 0% | 0% | 0% | 0% | 0% | 0% | 0% | 14% | 0% | 13% | 25% | 0% | 0% | 0% | 0% | 0%
28 | CS(=O)(=O)CCNCc1nc(-c2ccc3ncnc(Nc4ccc(OCc5ccccc5)c(Cl)c4)c3c2)cs1.Cl [GW582764] | 12% | 0% | 0% | 36% | 26% | 0% | 6% | 3% | 0% | 20% | 0% | 0% | 10% | 8% | 21% | 0% | 0% | 0% | 0% | 0%
29 | COc1cc2ncnc(Nc3cccc(Br)c3)c2cc1OC.Cl [GI230329] | 0% | 0% | 67% | 38% | 34% | 0% | 2% | 33% | 29% | 4% | 0% | 0% | 0% | 0% | 0% | 0% | 0% | 0% | 0% | 5%
30 | COc1cccc(C2=C(Nc3cc(Cl)c(O)c(Cl)c3)C(=O)NC2=O)c1 [SB-390767] | 55% | 96.8% | 0% | 0% | 4% | 0% | 12% | 0% | 0% | 7% | 0% | 0% | 0% | 1% | 15% | 0% | 0% | 0% | 0% | 0%
31 | Cc1cccc2c(-c3ccncn3)c(-c3ccc(F)cc3)nn12 [GW515532] | 53% | 0% | 0% | 0% | 57% | 0% | 0% | 0% | 0% | 0% | 0% | 12% | 7% | 0% | 8% | 0% | 0% | 0% | 5% | 0%

Reference: publication PMC5540273 (PLoS ONE, 2017)
